Compounds without any hit were thinned out: in the full panel of roughly 83,000, 20% have a hit.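 For each line, cells grew in 96-well plates with the test compound present at a single concentration for 48 hours.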 A number with no mark means an inactive call. The source made the active and inactive calls. Rule for the calls: active = growth percent below 10; inactive = the rest.
How the values were obtained:
Experiment in all cases: NCI-60 one-dose screen, 48 h (100 = growth as untreated, 0 = no growth, -100 = all killed)
Conditions in all cases: 10 µM unless noted
EKVX NSCLC = test system: EKVX NSCLC
SN12C renal = test system: SN12C renal
UO-31 renal = test system: UO-31 renal
TK-10 renal = test system: TK-10 renal
ACHN renal = test system: ACHN renal
CAKI-1 renal = test system: CAKI-1 renal
A498 renal = test system: A498 renal
CCRF-CEM leukemia = test system: CCRF-CEM leukemia
MOLT-4 leukemia = test system: MOLT-4 leukemia
SR leukemia = test system: SR leukemia

Clc1ccc([C@@H]2C[C@@H]3Cc4cc(Br)c5ccccc5c4N2O3)c(Cl)c1
growth (EKVX NSCLC): 108%
growth (SN12C renal): 96.8%
growth (UO-31 renal): 64%
growth (TK-10 renal): 90.2%
growth (ACHN renal): 81.6%
growth (CAKI-1 renal): 73.6%
growth (A498 renal): 87%
growth (CCRF-CEM leukemia): 66.5%
growth (MOLT-4 leukemia): 78%
growth (SR leukemia): 20.8%

Cn1c(N)c(N=O)c(=O)[nH]c1=O
growth (EKVX NSCLC): 98%
growth (SN12C renal): 101%
growth (UO-31 renal): 82.5%
growth (TK-10 renal): 101%
growth (ACHN renal): 100%
growth (CAKI-1 renal): 108%
growth (A498 renal): 111%
growth (CCRF-CEM leukemia): 91.1%
growth (MOLT-4 leukemia): 96.3%
growth (SR leukemia): 97.6%

CCCCCCCC/C=C\CCCCCCCCOc1ccccc1CC(=O)NCC[N+]1(C)CCCC1
growth (EKVX NSCLC): 93%
growth (SN12C renal): 49.5%
growth (UO-31 renal): 99.2%
growth (TK-10 renal): 70.5%
growth (ACHN renal): 107%
growth (CAKI-1 renal): 97.4%
growth (A498 renal): 93.2%
growth (CCRF-CEM leukemia): 39.3%
growth (MOLT-4 leukemia): 65%
growth (SR leukemia): 28%

CCCCCCCCCCCCNc1ncnc2[nH]ncc12
growth (EKVX NSCLC): 51.2%
growth (SN12C renal): 80.3%
growth (UO-31 renal): 77.7%
growth (TK-10 renal): 88.2%
growth (ACHN renal): 83.4%
growth (CAKI-1 renal): 66.2%
growth (A498 renal): 50.4%
growth (CCRF-CEM leukemia): 68.3%
growth (MOLT-4 leukemia): 65.8%
growth (SR leukemia): 9.74% (active)

Cc1cc(C(C)(C)c2cc(C)c(O)c(CN(C)C)c2)cc(CN(C)C)c1O
growth (EKVX NSCLC): 92.3%
growth (SN12C renal): 96.3%
growth (UO-31 renal): 59.4%
growth (TK-10 renal): 94.2%
growth (ACHN renal): 86.2%
growth (CAKI-1 renal): 79.6%
growth (A498 renal): 69.5%
growth (CCRF-CEM leukemia): 100%
growth (MOLT-4 leukemia): 87.4%
growth (SR leukemia): 74.8%

Cc1cc(C)n(C(=O)c2nn(-c3ccc(Cl)cc3)cc2O)n1
growth (EKVX NSCLC): 66.8%
growth (SN12C renal): 25.6%
growth (UO-31 renal): 13.7%
growth (TK-10 renal): 35.7%
growth (ACHN renal): 33.4%
growth (CAKI-1 renal): 77.6%
growth (A498 renal): 56.2%
growth (CCRF-CEM leukemia): 13%
growth (MOLT-4 leukemia): 9.99% (active)
growth (SR leukemia): 3.49% (active)

O=C1OC(c2ccc(-c3ccccc3)cc2)=C/C1=C/c1cccs1
growth (EKVX NSCLC): 78.8%
growth (SN12C renal): 80.9%
growth (UO-31 renal): 82.9%
growth (TK-10 renal): 86.8%
growth (ACHN renal): 85.7%
growth (CAKI-1 renal): 81.7%
growth (A498 renal): 97.1%
growth (CCRF-CEM leukemia): -27.1% (active)
growth (MOLT-4 leukemia): 87.3%
growth (SR leukemia): 91.5%

CC(CCC(=O)O)(NC(=O)c1ccc([N+](=O)[O-])cc1)C(=O)O (stereo not given)
growth (EKVX NSCLC): 114%
growth (SN12C renal): 107%
growth (UO-31 renal): 86.2%
growth (TK-10 renal): 106%
growth (ACHN renal): 125%
growth (CAKI-1 renal): 108%
growth (A498 renal): 108%
growth (CCRF-CEM leukemia): 103%
growth (MOLT-4 leukemia): 93.6%
growth (SR leukemia): 95.7%

COc1cc2c(cc1OC)C1CCN3C(=O)CCC3N1CC2 (stereo not given)
growth (EKVX NSCLC): 114%
growth (SN12C renal): 109%
growth (UO-31 renal): 99.7%
growth (TK-10 renal): 104%
growth (ACHN renal): 102%
growth (CAKI-1 renal): 115%
growth (A498 renal): 104%
growth (CCRF-CEM leukemia): 102%
growth (MOLT-4 leukemia): 97.3%
growth (SR leukemia): 95.8%

O=C1CCCN1C1CCN(Cc2cc3ccccc3[nH]c2=O)c2ccccc21 (stereo not given)
growth (EKVX NSCLC): 79%
growth (SN12C renal): 88.3%
growth (UO-31 renal): 52.5%
growth (TK-10 renal): 93.3%
growth (ACHN renal): 89.1%
growth (CAKI-1 renal): 79.3%
growth (A498 renal): 111%
growth (CCRF-CEM leukemia): 76.4%
growth (MOLT-4 leukemia): 68.7%
growth (SR leukemia): 73.1%

C=C(C[C@](O)(C(=O)/C=C/c1ccc(Cl)cc1)C(=O)OC)c1ccccc1
growth (EKVX NSCLC): 82.8%
growth (SN12C renal): 74.8%
growth (UO-31 renal): 52.6%
growth (TK-10 renal): 64.6%
growth (ACHN renal): 72.2%
growth (CAKI-1 renal): 68.5%
growth (A498 renal): 97.1%
growth (CCRF-CEM leukemia): 40.8%
growth (MOLT-4 leukemia): 62.9%
growth (SR leukemia): 23.3%

Cc1cc(O)c2c(c1)C[C@H]1[C@@H]3CC[C@H]4CC(=O)CC[C@]4(C)[C@H]3CC(=O)[C@]21C
growth (EKVX NSCLC): 49.8%
growth (SN12C renal): 81.3%
growth (UO-31 renal): 113%
growth (TK-10 renal): 92.5%
growth (ACHN renal): 94.7%
growth (CAKI-1 renal): 83.9%
growth (A498 renal): 103%
growth (CCRF-CEM leukemia): 58.8%
growth (MOLT-4 leukemia): 53.7%
growth (SR leukemia): 59.2%

CC(=O)c1nc2ccccc2n1CCn1cc(CC(N)C(=O)O)c2ccccc21 (stereo not given)
growth (EKVX NSCLC): 82.4%
growth (SN12C renal): 93.7%
growth (UO-31 renal): 69.4%
growth (TK-10 renal): 102%
growth (ACHN renal): 96.9%
growth (CAKI-1 renal): 95.9%
growth (A498 renal): 116%
growth (CCRF-CEM leukemia): 82.9%
growth (MOLT-4 leukemia): 83.9%
growth (SR leukemia): 90.7%

N#Cc1cnc2cc(OC[C@H](O)CO)c(NC(=O)CC3CSSC3)cc2c1Nc1ccc(OCc2cccc(F)c2)c(Cl)c1
growth (EKVX NSCLC): -69.9% (active)
growth (SN12C renal): -65.7% (active)
growth (UO-31 renal): 47.6%
growth (TK-10 renal): -70.5% (active)
growth (ACHN renal): 20.8%
growth (CAKI-1 renal): 70.1%
growth (A498 renal): -71.5% (active)
growth (CCRF-CEM leukemia): -81.8% (active)
growth (MOLT-4 leukemia): -90.1% (active)
growth (SR leukemia): -72.6% (active)

COc1ccc2c(c1)C(=O)c1c-2c(=O)n(CCCCCCC(=O)NO)c2ccccc12
growth (EKVX NSCLC): 31.3%
growth (SN12C renal): 8.66% (active)
growth (UO-31 renal): -33.8% (active)
growth (TK-10 renal): -9.14% (active)
growth (ACHN renal): -57.8% (active)
growth (CAKI-1 renal): -55.4% (active)
growth (A498 renal): -67.8% (active)
growth (CCRF-CEM leukemia): -7.49% (active)
growth (MOLT-4 leukemia): 4.43% (active)
growth (SR leukemia): 5.2% (active)

CCOC(=O)/C=C(/C)Sc1cc(O)c2ccccc2c1O
growth (EKVX NSCLC): 44.8%
growth (SN12C renal): -68.3% (active)
growth (UO-31 renal): -5.64% (active)
growth (TK-10 renal): 105%
growth (ACHN renal): 25.2%
growth (CAKI-1 renal): 46.1%
growth (A498 renal): 124%
growth (CCRF-CEM leukemia): 38.4%
growth (MOLT-4 leukemia): 33%
growth (SR leukemia): 17.1%

C[n+]1c2ccccc2c(Nc2ccc(N3CCCCC3)cc2)c2[nH]c3ccccc3c21
growth (EKVX NSCLC): -56.1% (active)
growth (SN12C renal): -82.7% (active)
growth (UO-31 renal): -97.5% (active)
growth (TK-10 renal): -79.4% (active)
growth (ACHN renal): -96.2% (active)
growth (CAKI-1 renal): -96.8% (active)
growth (A498 renal): -88.3% (active)
growth (CCRF-CEM leukemia): -49.3% (active)
growth (MOLT-4 leukemia): -63.4% (active)
growth (SR leukemia): -70.1% (active)

NC(N)=N/N=C(/c1ccccc1)c1ccc(Cl)cc1
growth (EKVX NSCLC): 60.6%
growth (SN12C renal): 68.9%
growth (UO-31 renal): 95.4%
growth (TK-10 renal): 94.1%
growth (ACHN renal): 104%
growth (CAKI-1 renal): -17.2% (active)
growth (A498 renal): 56.5%
growth (CCRF-CEM leukemia): 125%
growth (MOLT-4 leukemia): 125%
growth (SR leukemia): 50.3%

Cc1cc2c(cc1[N+](=O)[O-])NC(CNC(C)C)CC2 (stereo not given)
growth (EKVX NSCLC): 95.2%
growth (SN12C renal): 105%
growth (UO-31 renal): 90.7%
growth (TK-10 renal): 97.1%
growth (ACHN renal): 99.7%
growth (CAKI-1 renal): 99.7%
growth (A498 renal): 102%
growth (CCRF-CEM leukemia): 130%
growth (MOLT-4 leukemia): 69.6%
growth (SR leukemia): 119%

CN(C)c1ccc(/C=C(\C#N)c2nc3ccccc3c(=O)[nH]2)cc1
growth (EKVX NSCLC): 92%
growth (SN12C renal): 90.8%
growth (UO-31 renal): 35.7%
growth (TK-10 renal): 101%
growth (ACHN renal): 96.1%
growth (CAKI-1 renal): 98%
growth (A498 renal): 90.7%
growth (CCRF-CEM leukemia): 107%
growth (MOLT-4 leukemia): 118%
growth (SR leukemia): 154%

COc1ccc(/C=C2\COc3ccc(O)c(O)c3C2=O)cc1OC
growth (EKVX NSCLC): 42.2%
growth (SN12C renal): -67.7% (active)
growth (UO-31 renal): -87.9% (active)
growth (TK-10 renal): 5.44% (active)
growth (ACHN renal): -56.3% (active)
growth (CAKI-1 renal): 11.1%
growth (A498 renal): 105%
growth (CCRF-CEM leukemia): -13.9% (active)
growth (MOLT-4 leukemia): -21.5% (active)
growth (SR leukemia): -1.26% (active)

CCc1[nH]nc(-c2ccc(OC)cc2)c1-c1ccccc1OCCN(CC)CC
growth (EKVX NSCLC): 94.5%
growth (SN12C renal): 96.5%
growth (UO-31 renal): 67.3%
growth (TK-10 renal): 109%
growth (ACHN renal): 98.5%
growth (CAKI-1 renal): 89%
growth (A498 renal): 80.7%
growth (CCRF-CEM leukemia): 84.5%
growth (MOLT-4 leukemia): 85.8%
growth (SR leukemia): 62.7%

CCCCSc1cc(C)nc(N)n1
growth (EKVX NSCLC): 97.2%
growth (SN12C renal): 92.1%
growth (UO-31 renal): 45.5%
growth (TK-10 renal): 93.8%
growth (ACHN renal): 96.9%
growth (CAKI-1 renal): 97.6%
growth (A498 renal): 92.8%
growth (CCRF-CEM leukemia): 91.7%
growth (MOLT-4 leukemia): 102%
growth (SR leukemia): 98%

Cc1ccc(NC(=O)COC(=O)c2ccc(S(=O)(=O)N3CCCCCC3)cc2)cc1
growth (EKVX NSCLC): 111%
growth (SN12C renal): 98.7%
growth (UO-31 renal): 85.8%
growth (TK-10 renal): 178%
growth (ACHN renal): 107%
growth (CAKI-1 renal): 108%
growth (A498 renal): 128%
growth (CCRF-CEM leukemia): 135%
growth (MOLT-4 leukemia): 127%
growth (SR leukemia): 131%

Nc1ccc(S(=O)(=O)Nc2ncccn2)cc1
growth (EKVX NSCLC): 103%
growth (SN12C renal): 103%
growth (UO-31 renal): 94.5%
growth (TK-10 renal): 114%
growth (ACHN renal): 98.6%
growth (CAKI-1 renal): 103%
growth (A498 renal): 113%
growth (CCRF-CEM leukemia): 101%
growth (MOLT-4 leukemia): 106%
growth (SR leukemia): 103%

COc1ccc2c3c(c(OCCCN(C)C)nc2c1)-c1ccc(Cl)cc1C3=O
growth (EKVX NSCLC): 21.3%
growth (SN12C renal): 32.6%
growth (UO-31 renal): -72.3% (active)
growth (TK-10 renal): 11.2%
growth (ACHN renal): -75.5% (active)
growth (CAKI-1 renal): 29.5%
growth (A498 renal): 60.9%
growth (CCRF-CEM leukemia): -39.7% (active)
growth (MOLT-4 leukemia): -17.2% (active)
growth (SR leukemia): -32.7% (active)

COc1ccc(-c2cc(Cc3cccs3)c(=O)n(Cn3cncn3)n2)cc1
growth (EKVX NSCLC): 103%
growth (SN12C renal): 93.1%
growth (UO-31 renal): 86.4%
growth (TK-10 renal): 113%
growth (ACHN renal): 97.6%
growth (CAKI-1 renal): 98.3%
growth (A498 renal): 83.5%
growth (CCRF-CEM leukemia): 102%
growth (MOLT-4 leukemia): 93%
growth (SR leukemia): 84%

From PubChem BioAssay (NCI)
